Source: PubChem
FBW7 act: activators of human E3 ligase FBW7; Q969H0; AlphaScreen FBW7–phospho-cyclin E peptide binding, activator screen; normalized activity (activation), % at 26.1 µM; 650,000 tested, 0.13% active; in the data active = normalized activity above about 1.9%;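 also: purified mutant Fbw7 with reduced substrate affinity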
MITF primary: inhibitors of human MITF; O75030; 650,000 tested, 0.91% active; AID 1259374; AlphaScreen MITF homodimerization, bead proximity signal; inhibition, % at 2.6 µM; in the data active = inhibition above about 50%;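 also: 0% = vehicle wells with protein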
GPR151 ag: activators of human GPR151. Q8TDV0. PathHunter beta-arrestin GPR151 cells, luminescence. activation, % at 11.2 µM. 650,000 tested, 1% active. AID 1508602; in the data active = activation above about 4.9%;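 also: 0% = median of compound wells and 100% = cells with positive control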
TEAD-YAP inh: TEAD-YAP interaction inhibition; AID 1259422; 640,000 tested, 1.4% active; HEK-TIYL cells, TEAD-Gal4/YAP UAS-luciferase luminescence; inhibition, % at 9.12 µM; in the data active = inhibition above about 32%;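 also: 0% = median of test compound wells and 100% = reference inhibitor wells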
GPR151 conf act: confirmation of human GPR151 activators; shares compounds with GPR151 ag; GPR151 PathHunter beta-arrestin cells, luminescence, 90 min; % of EA-reagent control over plate median; activation, % at 11.2 µM; 6,700 tested, under 10 active;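 active = mean percent activation across replicates above the confirmation screen cutoff of 4.91%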
GPR119 ag: GPR119 activation, counter-screen for GPR151 activators; shares compounds with GPR151 ag; GPR119 PathHunter beta-arrestin cells, luminescence, 90 min; 0 = compound-well median, 100 = enzyme-acceptor control; activation, % at 11.2 µM; 6,700 tested, 0.3% active; AID 1508611;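 active = mean percent activation in the counterscreen above 29.09%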;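 also: counterscreen on off-target GPR119 to flag nonselective hits from the GPR151 activator screen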
Starred values were filed as active, the others as inactive; · = no result given. Compounds with a hit are over-represented: about 3.5% of the library has one in this group of screens.

SMILES	FBW7 act	MITF primary	GPR151 ag	TEAD-YAP inh	GPR151 conf act	GPR119 ag
O=C(COc1ccc(Cl)cc1Br)N/N=C/c1ccco1	0	-1	-1	-12	·	·
CN(C)c1cccc(Nc2nc(Nc3ccccc3)c3ncn(-c4ccsc4)c3n2)c1	0	9	5.6*	-67	-1	-8
Cc1cc(N)nc(-c2ccc(C(=O)N3CCN(C)CC3)cc2)n1	0	6	8.5*	-11	0	6
O=C(NCCCN1CCOCC1)c1cc(S(=O)(=O)N2CCOCC2)ccc1Sc1ccc(Br)cc1	0	-5	5.6*	-8	-1	5
O=C(O)CC12CC3CC(C1)CC(c1ccc([N+](=O)[O-])cc1)(C3)C2	0	-2	1	-12	·	·
COCCn1c(SCC#N)nnc1-c1cnccn1	0	-3	1	1	·	·
CCOc1cc(CN2CCN(C(=O)c3cccc(Cl)c3)CC2)ccc1OC	0	21	0	2	·	·
CC(C)(C)NS(=O)(=O)c1ccc(NC(=O)C(C)(C)C)cc1	0	-3	1	13	·	·
O=c1c(=NNc2ccccc2)c(=O)c2ccccc12	0	-10	0	-66	·	·
COc1cccc(CN2CCNC(=O)C2CC(=O)N(C)Cc2nc(C)cs2)c1OC (centres undefined)	0	-13	5.7*	-3	-1	-17
CCOc1ccc(NC(=O)C2CC(=O)N(CC)C(=Nc3ccc(C)c(C)c3)S2)cc1 (centres undefined)	0	-3	0	12	·	·
CCN1C(=O)CC(N2CCC(C(=O)N3CCOCC3)CC2)C1=O (centres undefined)	0	-4	15*	1	1	14
O=[N+]([O-])c1ccc(S(=O)(=O)NCCc2cn3ccsc3n2)cc1	0	-1	-1	-4	·	·
CNc1ccccc1P(=O)(O)O	0	-3	6.3*	4	1	-1
O=S(=O)(c1ccccc1)N1N=C(c2ccccc2)CC1c1ccco1 (centres undefined)	0	10	5.4*	20	0	-2
CCOc1ccc(C2=NC(c3ccc(C(F)(F)F)cc3)NC(c3cccc(OCC)c3O)C2)cc1 (centres undefined)	0	3	0	-18	·	·
CCOC(=O)c1c(NC(=S)Nc2cccnc2)sc(C)c1C	0	7	5.3*	7	0	1
COc1cccc(OC/C(O)=C(\C#N)c2nc3ccccc3[nH]2)c1	0	0	5.2*	-1	0	1
CC(=O)c1c(C)[nH]c(C(=O)COc2cc(C)cc(C)c2)c1C	0	8	5.6*	7	1	2
NC(C(=O)N1CCN(c2ccc3cnccc3c2)CC1)c1ccc(-c2ccccc2)cc1 (centres undefined)	0	12	7.5*	-4	0	2
c1cncc(-c2cc(NCCCn3ccnc3)nc(-c3ccncc3)n2)c1	-1	32	-1	11	·	·
COc1cccc(CNC(=O)c2nc3ccc(-c4ncnc5[nH]ccc45)cc3c(=O)[nH]2)c1	0	-3	1	-9	·	·
CCOC(=O)C(C#N)C(=O)c1ccc(N2C(=O)c3ccccc3C2=O)cc1 (centres undefined)	0	-9	3	0	·	·
c1ccc(Oc2nc(NC3CC3)c3ncn(-c4ccsc4)c3n2)cc1	0	-9	6.6*	88*	4	46*
COc1ccccc1C(=O)Nc1cccc(N2CCC(NCc3ccco3)CC2)c1	0	16	0	-3	·	·
SMILES	FBW7 act	MITF primary	GPR151 ag	TEAD-YAP inh	GPR151 conf act	GPR119 ag
COc1ccc(CN2C(=O)NC(=O)/C(=C\c3cnc(-c4ccccc4)nc3)C2=O)cc1	-1	14	1	2	·	·
COc1ccc2nc(Cl)c(C3CC(c4ccccc4)=NN3C(=O)CCCC(=O)O)cc2c1 (centres undefined)	0	17	5.0*	3	0	2
Cc1ccc(-c2csc3nnc(SCC(=O)N4CCOCC4)n23)cc1	1	8	5.0*	0	1	-1
O=C(CN1CCC(N2CCCCC2)CC1)N(c1ccccc1)c1ccc(O)cc1	0	9	0	-3	·	·
Cc1ccc(C(=O)Nc2nnc(SCC(=O)NCCc3ccccc3)s2)cc1	0	-7	1	-29	·	·
Cc1cc(C)cc(NC(=O)COc2cccc(C)c2)c1	0	-17	6.3*	5	-1	2
COCCCn1cnc2c(c1=O)c1nc3ccccc3nc1n2-c1cccc(C)c1	1	21	0	1	·	·
Cc1nc2c(C(=O)NCCc3ccccc3)c[nH]n2c(=O)c1Cl	0	15	-1	0	·	·
CCC(=O)NNC(=O)CSc1nnc2c3c(C)c(C)sc3nc(C(C)C)n12	0	-1	0	9	·	·
Brc1ccc(-c2nnc3sc(CN4CCOCC4)cn23)cc1	0	13	0	2	·	·
CC(C)CC(=O)Nc1nn2c(-c3cccs3)nnc2s1	0	0	5.5*	-8	0	-6
CNC(=O)CC1C(=O)N(c2cccc(C(F)(F)F)c2)C(=S)N1CCc1ccc(OC)c(OC)c1 (centres undefined)	0	1	8.6*	-9	0	9
Cc1ccc(-c2ccc3ccccc3n2)cc1	0	2	-8	1	·	·
O=C(N/N=C/C=C\c1ccco1)c1ccncc1	0	18	1	3	·	·
CCCCOc1ccc(C(=O)OCCN2C(=O)C3C4c5ccccc5C(c5ccccc54)C3C2=O)cc1 (centres undefined)	0	3	0	6	·	·
CN(Cc1ccccc1)c1ccnc2c(-c3cccnc3)cnn12	0	-29	1	-46	·	·
CC(C)(C)NCC(=O)Nc1c2c(nc3c1CCC3)CCC2	0	-2	1	-1	·	·
Cc1ccnc(Nc2ccc(N3CCN(C(=O)C4CCCC4)CC3)nn2)c1	1	6	5.1*	6	0	-2
CC1(C)C(=O)C2(C(=O)Nc3ccccc3Br)CCC1C2 (centres undefined)	0	3	17*	-1	0	-11
NC(=O)C1(N2CCCCC2)CCN(C(=O)Nc2ccc(F)cc2F)CC1	0	3	5.9*	-3	1	5
O=C(CCC1(Cc2ccc3c(c2)OCO3)CCC(=O)N1)NCc1cnn(-c2ccccc2)n1 (centres undefined)	0	2	7.1*	10	1	6
COc1ccc(C2=CC(c3cc(OC)c(OC)c(OC)c3)n3nnnc3N2)cc1 (centres undefined)	0	16	7.3*	61*	0	-10
CCCCC[C@@H](O)/C=C/[C@H]1[C@H](O)CC(=O)[C@@H]1CCCCCCC(=O)O	·	14	7.2*	·	0	3
CC(C)(C)NS(=O)(=O)c1ccc(NC(=O)COc2ccc3ccccc3c2)cc1	0	0	1	10	·	·
CC(=O)n1cc(/C=c2\sc3nc4cc(C)c(C)cc4n3c2=O)c(-c2ccc(F)cc2)n1	0	-12	6.1*	-7	1	-7
Cc1c(Cl)cccc1NC(=O)c1cc([N+](=O)[O-])ccc1N1CCN(C)CC1	0	0	6.2*	11	1	19
Cc1ccc(-n2c(C)cc(C=C3C(=O)NC(=O)NC3=O)c2C)cc1	0	8	8.6*	8	0	-5
